# The campaign covered roughly 310,000 compounds. About 14,000 (4.5%) showed an effect of 50% or more. The effect is printed as a negative number. The full list was thinned out, with strong results kept by preference.
# Target: human ether-à-go-go-related gene (hERG) potassium channel (human, UniProt Q12809)
# Assay: primary screen, population patch clamp on CHO cells stably expressing hERG; higher = less effect of the substance
# 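Further: peak tail current of the secondary pulse compared with the same well before compound.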
# Chain of human ether-à-go-go-related gene (hERG) potassium channel (Q12809 whole entry, looked up): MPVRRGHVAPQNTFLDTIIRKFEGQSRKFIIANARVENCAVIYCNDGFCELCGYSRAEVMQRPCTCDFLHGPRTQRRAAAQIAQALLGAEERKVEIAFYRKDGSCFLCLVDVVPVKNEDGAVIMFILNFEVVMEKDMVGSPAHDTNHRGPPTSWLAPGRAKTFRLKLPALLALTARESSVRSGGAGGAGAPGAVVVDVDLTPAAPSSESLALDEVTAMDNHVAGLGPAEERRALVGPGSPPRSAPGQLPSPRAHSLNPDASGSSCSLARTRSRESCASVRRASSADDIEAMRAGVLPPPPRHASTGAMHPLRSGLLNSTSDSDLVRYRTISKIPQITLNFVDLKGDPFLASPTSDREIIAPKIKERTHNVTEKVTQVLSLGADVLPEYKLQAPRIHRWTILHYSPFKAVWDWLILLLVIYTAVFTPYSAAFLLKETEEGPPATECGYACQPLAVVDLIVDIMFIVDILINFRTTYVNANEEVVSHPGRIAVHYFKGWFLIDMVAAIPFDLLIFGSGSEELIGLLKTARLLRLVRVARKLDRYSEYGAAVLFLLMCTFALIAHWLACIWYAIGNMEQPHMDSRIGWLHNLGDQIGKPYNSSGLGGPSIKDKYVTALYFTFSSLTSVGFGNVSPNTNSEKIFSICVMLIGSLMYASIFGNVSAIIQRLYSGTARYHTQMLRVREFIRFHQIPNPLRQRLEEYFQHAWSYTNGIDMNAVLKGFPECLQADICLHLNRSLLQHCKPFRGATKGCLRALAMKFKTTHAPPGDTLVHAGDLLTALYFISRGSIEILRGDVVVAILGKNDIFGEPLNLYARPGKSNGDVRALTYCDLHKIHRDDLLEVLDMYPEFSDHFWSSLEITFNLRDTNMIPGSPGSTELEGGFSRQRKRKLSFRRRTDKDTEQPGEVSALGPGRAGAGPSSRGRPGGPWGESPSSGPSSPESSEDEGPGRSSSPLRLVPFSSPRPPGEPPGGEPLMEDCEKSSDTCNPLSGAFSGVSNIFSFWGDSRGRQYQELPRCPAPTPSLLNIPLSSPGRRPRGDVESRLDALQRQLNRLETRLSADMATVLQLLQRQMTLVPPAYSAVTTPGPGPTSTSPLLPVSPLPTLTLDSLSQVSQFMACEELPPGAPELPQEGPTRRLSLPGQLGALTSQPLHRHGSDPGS
row,Compound,"hERG current change (%, negative = inhibition) at 10uM [%]"
1,COc1cc(OC)cc(C(=O)NCC2CCCN(C(=O)c3oc(C)cc3C)C2)c1 (stereo not shown),-18.5
2,CC(=O)Oc1ccc(-c2cc3ccccc3oc2=O)cc1,0.436
3,COc1ccc(-c2nn(C)c(=O)c3ccccc23)cc1CNC(=O)NC1CCCCC1,-26.5
4,C=CCn1c(O)c(C(CC)=Nc2ccc3c(c2)CCC3)c(=O)[nH]c1=O,1.65
5,O=C(Nc1ccc(F)cc1F)C1CCN(S(=O)(=O)c2cccnc2)CC1,-1.85
6,COc1ccc(F)cc1C(=O)C1CCCN(Cc2cn(C)c3ccccc23)C1 (stereo not shown),-39.5
7,CCn1cc(CN2CCc3c([nH]c4ccccc34)C2c2cccc(OC)c2)c(C)n1 (stereo not shown),-57.3
8,C/C=C/c1ccc(OCCN2C(=O)NC(C)(C)C2=O)c(OC)c1,6.58
9,Cc1cccc(OCCn2c(=O)n(C)c3ccccc32)c1,-13.6
10,COc1cc2c(cc1OC)C(c1cccs1)N(C(=O)c1cccnc1)CC2 (stereo not shown),-54.9
11,Cc1ccc(NC(NC(=O)c2ccccc2[N+](=O)[O-])C(Cl)(Cl)Cl)cc1 (stereo not shown),-5.27
12,CCOC(=O)c1ccc(S(=O)(=O)NC2CCCCCCC2)n1C,-12.4
13,O=C(Nc1ccc(F)cc1F)C1CCN(C(=O)c2ccc(Br)cc2)CC1,-30.2
14,CCc1c(C)nc(SCC(=O)Nc2cccc(Br)c2)[nH]c1=O,16.3
15,Cc1ccc2c(CC(=O)Nc3c(C)n(C)n(-c4ccccc4)c3=O)coc2c1,-7.21
16,CC(CNCc1ccc2c(c1)OCO2)NCc1ccc2c(c1)OCO2 (stereo not shown),-54.5
17,Cn1c(=O)oc2cc(S(=O)(=O)N3CCC(C(=O)NCc4ccccc4)CC3)ccc21,-6.54
18,O=C(Nc1cc(C(F)(F)F)ccc1N1CCOCC1)c1cccnc1,-42.3
19,COc1ccc(C(=O)Nc2ccc3nc(N4CCCCC4)cc(C)c3c2)c(OC)c1,4.06
20,CCCN1C2CCCC1CC(NC(=O)c1ccc(F)cc1)C2 (stereo not shown),-55.3
21,Cc1nc2ccc(S(=O)(=O)N(C)CC(=O)N3CCc4ccccc43)cc2s1,-42.5
22,O=c1[nH]c(=O)n(CCc2ccc(F)cc2)c(O)c1C=NCCCN1CCOCC1,-17.7

row,Compound,"hERG current change (%, negative = inhibition) at 10uM [%]"
1,Cc1ccc(CNc2nc(-c3cccnc3)nc3ccccc23)cc1,8.72
2,Nc1ccc2oc3ccc(N)cc3c(=O)c2c1,13.8
3,O=C(CCNS(=O)(=O)c1cccc2nonc12)N1CCN(c2cccc(Cl)c2)CC1,-50.6
4,CCOC(=O)C(=CNc1cccnc1Oc1ccc(C)c2c1CCC2)C(=O)OCC,-5.67
5,c1ccc(N2CCN(CC3CCCCC3)CC2)cc1,9.61
6,Cc1ccc(S(=O)(=O)N(C)c2ccc(OCC(=O)N3CCCCC3)cc2)cc1,-10.5
7,CC(OC(=O)/C=C/c1ccc2ccccc2n1)C(=O)Nc1ccc(S(N)(=O)=O)cc1 (stereo not shown),19.1
8,Cn1ncc([N+](=O)[O-])c1C(=O)Nc1ccn(Cc2ccccc2F)n1,-9.33
9,COc1cccc(CNC(C)(C)CO)c1OCc1ccc(Cl)cc1.Cl,-56.6
10,Cc1ccc(-c2nnc3n2N=C(c2ccccc2)CS3)cc1,3.15
11,O=C(CNc1ccc2ccccc2c1)N/N=C/c1ccc(OC(=O)/C=C/c2ccco2)cc1,22.7
12,Cc1ccccc1NC(=O)c1c(C)[nH]c(=S)c(C#N)c1-c1ccc(Cl)cc1,21.1
13,Cc1[nH]c2ccccc2c1C(=O)CN1CC(C)CC(C)C1 (stereo not shown),0.738
14,CCOc1ccc(C(=S)N2CCOCC2)cc1,-13.2
15,COc1ccccc1/C=C/CN1CCC(Oc2cc(C(=O)NC3CC3)ccc2OC)CC1,-76.5
16,O=C(c1ccc(Cl)c(S(=O)(=O)N2CCCCCC2)c1)N1CCCCC1,-20.7
17,CCOc1ccc(S(=O)(=O)N2CCCCC2)cc1NC(=O)CN1C(=O)NC(C)(c2ccccc2)C1=O (stereo not shown),-35.5
18,Cc1cc(=O)oc2c(C)c(OC(C)C(=O)NC3CCN(Cc4ccccc4)CC3)ccc12 (stereo not shown),-48.1
19,O=C(c1ccc(F)cc1)N1CCN(c2cc(N3CCCCC3)c(F)cc2[N+](=O)[O-])CC1,-24.6
20,CCC(C)NC(=O)CN(c1ccc(Cl)c(Cl)c1)S(C)(=O)=O (stereo not shown),3.62
21,O=[N+]([O-])c1cccc(N(CC(O)CN2CCCCC2)S(=O)(=O)c2ccccc2)c1 (stereo not shown),-43.8
